HSF1 inhib: HSF1 inhibitors in luciferase reporter cells, primary screen, cell-based, NIH3T3, luminescence; NIH3T3-HGL HSE-luciferase, MG132-induced, luminescence 8 h; active compounds read low; activity change, negative = inhibition, % at 7.5 µM (by protocol); AID 2098, 2009; actives 0.77% (n = 300,000);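 active = more than half of replicate wells show activity change below -50%, luminescence cut by over half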;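 also: luciferase reports HSF-1 transcriptional activity via heat shock element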
HSF1 activator: HSF-1 activators, primary screen, NIH3T3-HGL cells, MG132 stress, luminescence, single point; NIH3T3-HGL HSF-1 luciferase reporter, 8 h; 100% = twice DMSO control signal; activation, % at 9 µM; actives 1.7% (n = 300,000);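 active = mean replicate activation of at least 50% with a set share of replicates each reaching 50%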
NR0B1 inh: DAX1 (NR0B1) inhibitors, primary screen, cell-based, HEK293, Gal4-DAX1, luciferase luminescence. Nuclear receptor subfamily 0 group B member 1 (Homo sapiens), P51843. HEK293 Gal4-DAX1 luciferase reporter. inhibition, % at 6.75 µM. actives 0.99% (n = 340,000). AID 504766, 2011;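 active = inhibition above the mean over all tested compounds plus 3 SD, cut at about 4.2% in these data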;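 also: inhibition shows as a rise in luminescence from relieved DAX1 repression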
GAA850 FXN act: FXN promoter activators, primary screen, cell-based, luciferase luminescence, HEK293 lucGAA850. activation, % at 6 µM. actives 0.56% (n = 360,000). HEK293 lucGAA850 FXN promoter luciferase reporter, 24 h; percent of 10 µM SAHA response;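 active = activation above the average of all compounds screened plus 3 SD, cutoff fixed separately per campaign, cut at about 7.5% in these data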
AHR act: AHR activators, primary screen, cell-based, luminescence, luciferase reporter, human; Aryl hydrocarbon receptor (Homo sapiens), P35869; AHR-responsive luciferase reporter cells; activation, % at 5 µM; actives 2.5% (n = 320,000); AID 2796, 2010; in the data active = activation above about 47%
Numbers stand for hits; n = inactive; x = no result shown. Shown are actives, neighbours in structure and some others; about 5.4% of the full set was active somewhere.

SMILES | HSF1 inhib | HSF1 activator | NR0B1 inh | GAA850 FXN act | AHR act
Cc1cc(C)cc(NC(=S)N2CCC(NC(=O)c3ccco3)CC2)c1 | n | n | n | n | n
O=C(Nc1cccnc1)c1sc(Nc2ccccc2F)nc1-c1ccccc1 | n | n | n | n | n
S=c1[nH]nc(-c2ccncc2)n1/N=C/c1cccc(Cl)c1 | n | n | x | n | n
CCOC(=O)c1cn(-c2c(Cl)cccc2Cl)c2cc(Cl)c([N+](=O)[O-])cc2c1=O | n | 104 | n | n | n
COc1cc(NC(=O)c2ccc3nsnc3c2)cc(OC)c1OC | n | n | n | n | n
CC(C)(C)c1cc(NS(=O)(=O)c2cccs2)no1 | n | n | n | n | n
COc1ccc2ccccc2c1/C=N/NC(=O)c1ccc([N+](=O)[O-])cc1 | n | n | n | n | n
Cc1nc(N)sc1N=Nc1ccc(Br)cc1 | n | n | 5.4 | n | 146
C=CCn1c(C)cc(C(=O)CSc2nnc(NC(C)C)s2)c1C | -59 | n | n | n | n
Cc1ccc(Nc2nc(N)nc(CCl)n2)c(C)c1 | -63 | n | n | n | n
Cc1nn(-c2ccccc2)c(C)c1/C=N/N1CCN(c2ccccn2)CC1 | n | n | n | n | n
CCCn1nc(NC(=O)c2ccncc2)c2cc3ccccc3nc21 | n | n | n | n | 69
Cc1ccsc1/C=C(\C#N)C(=O)Nc1c(C)n(C)n(-c2ccccc2)c1=O | n | n | 4.8 | n | n
COc1ccc(CN2CCNC(=O)C2CC(=O)N(C)C2CCCCC2)cc1OC (centres undefined) | x | x | n | n | x
CCCCCCCCCC1(CC(=O)OCC)SCCN1C(N)=O (centres undefined) | x | x | n | n | x
O=C(CSc1nnc(Cn2nnc(-c3ccccc3)n2)n1-c1ccccc1)Nc1ccccc1 | n | n | n | n | n
CCCCOCCCN1CC(=O)N2[C@@H](Cc3c([nH]c4ccccc34)C2(C)C)C1=O | n | 70 | n | n | n
COc1ccc(C(=O)Nc2nnc(C(F)(F)F)s2)cc1 | n | n | n | n | 59
Cc1ccc(NC(=O)CN2C(=O)NC3(CCCC3)C2=O)c(Cl)c1 | -84 | n | n | n | n
COc1ccc(OC)c(C(=O)NC(CC(N)=O)c2ccc(NCCN3CCCCC3)c([N+](=O)[O-])c2)c1 (centres undefined) | n | n | n | n | n
O=C(COC(=O)c1cc[n+]([O-])cc1)Nc1cccc(Cl)c1Cl | -66 | n | n | n | n
Cn1nc(C(=O)NNC(=O)C2CSC3(C)CCC(=O)N23)c2ccccc2c1=O (centres undefined) | n | n | n | n | n
C/C(Cc1ccccc1)=N\NC(=O)CNC(=O)Cc1ccc(Cl)cc1 | -53 | n | n | n | n
COc1ccc([C@@H]2[C@@H]3C(=O)N(C(C)(C)C)C(=O)[C@@H]3[C@]3(Cc4ccccc4)C(=O)N(c4ccc(OC)cc4)C(=O)N23)cc1 | n | n | n | n | n
CCOc1ccccc1-c1ccc(C(=O)NCc2ccccc2)o1 | n | n | 7.3 | n | n
SMILES | HSF1 inhib | HSF1 activator | NR0B1 inh | GAA850 FXN act | AHR act
CS(=O)(=O)N(CC(=O)Nc1ccc(CC#N)cc1)c1ccc(C23CC4CC(CC(C4)C2)C3)cc1 | n | 60 | n | 11 | n
COC(=O)C1=CN(Cc2ccc(OC)cc2)C=C(C(=O)OC)C1c1cc(OC)c(OC)c(OC)c1 | n | n | n | n | n
Cc1cc(=O)oc2cc(OCC(O)Cn3ccnc3)ccc12 (centres undefined) | n | n | n | n | 52.4
C=C(C)CSc1nc2nc(C)c(Br)cc2[nH]1 | n | n | 6.0 | n | n
O=C(Nc1ccc2c(c1)CCC2)c1ccc(Cl)nc1 | n | n | 4.7 | n | n
O=C(NCc1ccccc1)c1csc(-c2cccnc2)n1 | n | n | n | n | 66.6
CCCCCn1c(-c2ccco2)nc2nc3ccccc3nc21 | n | n | n | n | n
COc1ccc(CNc2ncc(-c3ccc(F)cc3)n2C)c2ccccc12 | n | n | n | n | 61.3
CC(=O)N1c2ccc(Cl)cc2C2C=CCC2C1c1cccc2ccccc12 (centres undefined) | x | x | n | n | n
COc1ccc(C2=NO[C@@H]3[C@@H]4C[C@@H]([C@H]5C(=O)N(C)C(=O)[C@@H]45)[C@H]23)c(OC)c1 | n | n | x | n | n
COc1ccc(-c2cc(C(=O)Nc3ccccc3)on2)cc1 | n | n | n | n | n
